Myeloid diff 2 = compounds promoting myeloid differentiation | ER-HoxA9 myeloid progenitors, lysozyme-GFP differentiation, flow cytometry | calls only at 10 µM | 360,000 tested, 1% active;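 active = normalized GFP-positive differentiation at or above the plate's own cutoff, the solvent-only control mean plus 3 SD; inconclusive = no clear call, values can overlap the other calls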;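 note: cells exposed to compound for four days before flow analysis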
ABCB6 inh 2 = human ABCB6 transporter inhibition; K562-ABCB6 porphyrin accumulation, flow cytometry, 1 h; stronger effect = lower value; 360,000 tested, 0.19% active; Q9NP58; fluorescence ratio to DMSO, % at 10 µM;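 active = fluorescence ratio to DMSO below 75%, the collection mean minus 3 SD; inconclusive = too few cells collected in the well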;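 note: signal is porphyrin accumulated inside mitochondria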
Granule exo inh = blocks lytic granule exocytosis; TALL-104 LAMP-1 surface exposure, flow cytometry; cells stimulated with thapsigargin and PMA; inhibition, % at 10 µM; 360,000 tested, 0.66% active; AID 651702;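 active = inhibition above about 55%, limit read from the data; inconclusive = no clear call, values can overlap the other calls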
Numbers stand for hits; . = inactive; ? = inconclusive; / = no result given; + = active, no number. This is a sample that favours compounds with a hit; in the whole collection about 1.8% have one here.

SMILES	Myeloid diff 2	ABCB6 inh 2	Granule exo inh
O=C1/C(=C\c2ccc(Cl)c(Cl)c2)N2CCC1CC2	.	.	94.4
Nc1ccc(CC(N)c2csc(Nc3ncccn3)n2)cc1 (stereo unspecified)	.	.	.
[N-]=[N+]=NCc1cn2cccnc2n1	.	.	.
O=C1NC(=O)C(CCc2ccncc2)(Cc2cccc(Cl)c2Cl)C(=O)N1c1ccc(Br)cc1 (stereo unspecified)	+	.	.
CN1CCN(c2ncnc(Cl)c2N)CC1	.	.	.
Cc1cc(N(CCCl)CCCl)ccc1C=NNC(=O)Cc1cc(=O)oc2cc(O)ccc12	+	.	.
NC(Cc1ccc(Cl)cc1)c1csc(Nc2ncccn2)n1 (stereo unspecified)	+	.	.
COC(=O)C1=C(c2cccc(OCc3ccccc3)c2)C[C@@H]2CC[C@H]1N2C(=O)NCc1ccc(OC)cc1	+	.	.
CS(=O)(=O)c1ccc(C2=C(CNC(=O)c3nccs3)[C@H]3CC[C@@H](C2)N3Cc2ccccc2)cc1	.	.	.
Cc1ccc2c(c1)N(CCC(=O)N1CCC3(CC1)OCCO3)C(=O)C(C)O2 (stereo unspecified)	.	.	.
CN[C@@H](C)[C@@H](O)c1ccccc1	.	.	.
COc1ccc(CC2C(=O)NC(C)C(=O)N(C)C3C(=O)N(C)C(Cc4ccc(O)c(c4)Oc4ccc(cc4)C3O)C(=O)NC(C)C(=O)NC(C)C(=O)N2C)cc1 (stereo unspecified)	/	.	.
COC(=O)C(O)(c1ccc(N(C)C(=O)c2cccs2)cc1)C(F)(F)F (stereo unspecified)	.	.	.
O=C1/C(=C\c2ccncc2)N2CCC1CC2	.	.	.
CC(=O)N1CCN(Cc2ccc(Cl)nc2)CC1	.	.	.
CC(=O)OC1CC(OC2C(O)CC(OC3C(O)CC(OC4CCC5(C)C(CCC6C5CC(O)C5(C)C(C7=CC(=O)OC7)CCC65O)C4)OC3C)OC2C)OC(C)C1OC1OC(CO)C(O)C(O)C1O (stereo unspecified)	+	.	.
c1ccc(N2[C@@H]3CC[C@H]2c2ccccc2C3)cc1	.	.	.
CCOP(=O)(OCC)C(O)c1cccnc1 (stereo unspecified)	.	.	.
C#C[C@]1(O)CC[C@H]2[C@@H]3CCC4=Cc5nc6nc7ccccc7n6cc5C[C@]4(C)[C@H]3CC[C@@]21C	+	.	.
CC1CCC(C(C)C)C(OC(=O)Cn2c(COc3ccccc3)[n+](C)c3ccccc32)C1 (stereo unspecified)	.	.	83.5
O=C1NC(=O)N(Cc2ccc(F)cc2)C(=O)/C1=C/c1cccs1	.	.	56.0
COc1ccc(C(=O)OC2CC3CCC(C2)[N+]3(C)[O-])cc1OC (stereo unspecified)	.	.	.
Cc1ccc(/C=C2\C(=O)NC(=O)N(CCc3ccc(F)cc3)C2=O)s1	.	.	92.2
C=CCN1C(=O)NC(=O)/C(=C/C=C/c2ccccc2)C1=O	.	.	.
Cc1ccc([C@@H]2C[C@H]3[C@@H](CN2S(=O)(=O)c2ccc(Cl)cc2)C(=O)C[C@@H](c2ccccc2F)N3S(=O)(=O)c2ccc(C)cc2)cc1	.	.	.
SMILES	Myeloid diff 2	ABCB6 inh 2	Granule exo inh
O=c1c2ccccc2nc(-c2ccccc2)n1-c1ccccc1	?	.	.
C[C@@H]1CN([C@H](C)CO)C(=O)c2c(c3ccccc3n2C)-c2ccccc2CO[C@H]1CN(C)Cc1ccc2c(c1)OCCN2C	.	.	.
Cc1cc(NC(=O)COC(=O)c2c(C)nn(Cc3ccccc3)c2C)no1	.	.	.
C#CC1(O)CCC2C3CCC4=C/C(=N/OCC(=O)NCC(=O)NC(C(=O)O)C(C)C)CC[C@]4(C)C3CC[C@@]21C (stereo partly specified)	.	.	.
Cc1ncc(CN2CCCC(C(=O)c3sccc3C)C2)s1 (stereo unspecified)	.	.	.
O=c1[nH]c(O)c(/C=C2/C=CC(c3cc(Cl)ccc3Cl)=N2)c(=O)[nH]1	+	.	91.6
COC(=O)C1=C(c2ccc(-c3ccccc3)c(F)c2)C[C@@H]2CC[C@H]1N2C(=O)N1CCc2cc(OC)c(OC)cc2C1	.	.	.
CC1CCC2C(C)C(=O)OC3OC4(C)CCC1C32OO4 (stereo unspecified)	+	.	.
CN1CCN(c2nc(N)c(Br)c(Cl)n2)CC1	+	.	.
CC(ON1CC1(C(F)(F)F)C(F)(F)F)(C(N)=O)C(N)=O (stereo unspecified)	.	.	.
CC1CCC2[C@@H](C)C(=O)OC3O[C@]4(C)CCC1C32OO4 (stereo partly specified)	+	.	.
Cc1cc(N(CCCl)CCCl)ccc1/C=N/NC(=O)c1ccco1	?	.	.
c1ccc2c(c1)Sc1ccccc1N2CC1CN2CCC1CC2 (stereo unspecified)	.	.	.
c1ccc(-c2nc(N3CCOCC3)s[n+]2-c2ccccc2)cc1	.	.	.
Cc1cc(/C=C2\C(=O)NC(=O)N(c3ccc(Cl)cc3)C2=O)c(C)n1-c1sc2c(c1C#N)CCCC2	.	.	.
CCCNC(=O)N1[C@H]2CC[C@@H]1C(C(=O)OC)=C(c1ccc(C(C)=O)cc1)C2	.	.	.
O=c1c2ccccc2[se]n1-c1ccccc1	.	.	82.3
CCOC(=O)c1c(-n2c(C)cc(/C=C3\C(=O)NC(=O)N(C)C3=O)c2C)sc2c1CCCC2	.	.	56.9
O=C(C[N+]12CCC(CC1)C(CO)C2)c1ccc(Br)cc1 (stereo unspecified)	.	.	.
O=C1NC(=O)N(CCc2ccc(F)cc2)C(=O)/C1=C\C=C\c1ccccc1	/	.	66.0
CCCCc1ccc(C(=O)O)nc1	+	.	.
Cc1nn(Cc2ccccc2)c(C)c1C(=O)OCC(=O)Nc1ccccc1SCC#N	+	.	.
Cc1ccc(/C=C2/C(=O)NC(=O)N(CCc3ccc(F)cc3)C2=O)s1	.	.	.
O=C(N=Nc1c(O)[nH]c(=O)[nH]c1=O)C1COc2cc3ccccc3cc2O1 (stereo unspecified)	.	.	.
CC1=Nc2ccccc2/C1=C/c1c(O)[nH]c(=O)[nH]c1=O	.	.	.
SMILES	Myeloid diff 2	ABCB6 inh 2	Granule exo inh
COC1/C=C/C=C(\C)Cc2cc(O)c(Cl)c(c2)N(C)C(=O)CC(OC(=O)C(C)C)C2(C)OC2C(C)C2CC1(O)NC(=O)O2 (stereo unspecified)	/	.	.
CC(C)CCNC(=O)c1c(N)n(Cc2ccc3c(c2)OCO3)c2nc3ccccc3nc12	.	.	56.4
C[C@]12CC[C@H](O)C[C@H]1CC[C@@H]1[C@@H]2C[C@@H](O)[C@]2(C)[C@@H](C3=CC(=O)OC3)CC[C@]12O	.	.	.
COC(=O)C1=C(c2cc3ccccc3s2)C[C@@H]2CC[C@H]1N2C(=O)N1CCCCC1	.	.	.
Cc1ccc2c(c1)N(CCC(=O)N1CCC3(CC1)OCCO3)C(=O)CO2	+	.	.
CCCNC(=O)c1c(N)n(Cc2ccc3c(c2)OCO3)c2nc3ccccc3nc12	.	.	.
O=C1NC(=O)N(Cc2ccccc2Cl)C(=O)/C1=C/c1cccs1	.	.	.
Fc1ccccc1CN1Cc2ccccc2-n2nncc2C1	.	.	.
COC(=O)C1=C(c2cccc(OCc3ccccc3)c2)C[C@@H]2CC[C@H]1N2C(=O)NCc1ccccc1	.	.	.
